This is an account of results in PubChem BioAssay AID1851 (National Center for Advancing Translational Sciences (NCATS), 2009).

Out of some 16,000 compounds screened, about 4,000 (25%) were called active. Roughly 26% stayed inconclusive and do not appear here. A selection follows. Values without a mark were called inactive. Calls come from the whole dose curve; as a rule, active = well fitted curve in the direction sought with a large enough effect; inconclusive = small, poorly fitted or top-dose-only effect, or effect the other way; inactive = no such curve, though single readings can be large or run the other way.
% is set by controls: 0 for no effect and ±100 for the full control effect.

Chain of Cytochrome P450 2C9 (Homo sapiens) (P11712 whole entry, looked up): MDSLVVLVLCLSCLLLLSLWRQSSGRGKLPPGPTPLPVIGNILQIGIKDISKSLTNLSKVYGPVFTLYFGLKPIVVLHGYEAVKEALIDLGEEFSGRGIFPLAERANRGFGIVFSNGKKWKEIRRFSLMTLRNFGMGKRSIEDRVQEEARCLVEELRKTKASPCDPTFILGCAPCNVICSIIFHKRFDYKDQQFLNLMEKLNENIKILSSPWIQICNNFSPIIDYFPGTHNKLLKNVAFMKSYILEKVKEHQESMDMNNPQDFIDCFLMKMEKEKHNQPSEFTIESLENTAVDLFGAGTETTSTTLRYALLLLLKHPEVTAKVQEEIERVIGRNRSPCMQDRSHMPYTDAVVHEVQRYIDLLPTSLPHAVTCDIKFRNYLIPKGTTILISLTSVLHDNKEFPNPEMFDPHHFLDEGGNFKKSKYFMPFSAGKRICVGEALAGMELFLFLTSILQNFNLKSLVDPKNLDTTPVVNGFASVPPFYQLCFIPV

The assay addresses Cytochrome P450 2C9 (Homo sapiens) (UniProt P11712). Nature of the assay: Cytochrome panel assay with activity outcomes. To be noted: recombinant CYP, pro-luciferin dealkylation, luminescence, p450-cyp2c9; series mostly up to 57.1 µM. As to the method:
The P450 gene superfamily is involved in the metabolism and clearance of xenobiotics. This assay used various human CYP P450 isozymes to measure the dealkylation of various pro-luciferin substrates to luciferin. The luciferin is then measured by luminescence after the addition of a luciferase detection reagent. Pro-luciferin substrate concentration in the assay was equal to its KM for its CYP P450 isozyme. Inhibitors and some substrates limit the production of luciferin, and decrease measured luminescence.
NCGC Assay Protocol Summary:
1, Reagent, 2 uL, Isozyme and Pro-Luciferin
2, Library compounds, 23 nl, 40 uM to 0.24 nM dilution series
3, Controls, 23 nl, Isozyme specific inhibitor
4, Reagent, 2 uL, NADPH regeneration solution
5, Incubation time, 60 min, Isozyme specific temperature
6, Reagent, 4ul, Detection reagent
7, Incubation time, 20 min, Isozyme specific temperature
8, Detection, 1 sec, ViewLux luminescent read
The luciferase-based P450-GloTM Screening Systems were obtained from Promega (Madison, WI) for CYP 1A2 (V9770), CYP 2C9 (V9790), CYP2 C19 (V9880), CYP 2D6 (V9890), and CYP 3A4 Luciferin-PPXE (V9910) and were adapted for 1,536-well microplates and an automated protocol. The control compounds furafylline for 1A2 (F124), sulfaphenazole for CYP 2C9 (S0758), ketoconazole for CYP 2C19 (K1003), quinidine for 2D6 (Q3625), and ketoconazole for 3A4 (K1003) were purchased from Sigma Aldrich (St. Louis, MO). Recombinant P450 enzymes were obtained from baculovirus constructs expressed in insect cells (BD/Gentest).
Medium-binding white solid Kalypsys plates used. Mixtures kept on ice. 1A2: 10 nM 1A2, 100 uM Luc-ME, 100 mM KPO4; 2C9: 10 nM 2C9, 100 uM Luc-H, 25 mM KPO4; 2C19: 5 nM 2C19, 10 uM Luc-H EGE, 50 mM KPO4; 2D6: 5 nM 2D6, 30 uM Luc-ME EGE, 100 mM KPO4; 3A4: 10 nM, 25 uM Luc-PPXE. All amounts are reflected in their final concentration, working concentration is 2x.
NADPH regeneration solution: 1.3 mM NADP+, 3.3 mM glucose-6-phosphate, 3.3 mM MgCl2, 0.4 U/mL glucose-6-phosphate dehydrogenase for all isozymes, 200 mM KPO4 for 3A4. Mixture prepared at RT but kept on ice during automated run.
RT incubation in auxilliary plate hotel for 1A2, 2D6, and 3A4; 37C for 2C9 and 2C19.
Keywords: P450, CYP1A2, CYP2C19, CYP2C9, CYP2D6, CYP3A4, Luciferase, MLSMR, MLSCN, NIH Roadmap, qHTS, NCGC
In the case of `C/C(=N/S(=O)(=O)c1ccc(Cl)c(Cl)c1)OCC(C)(C)C`, the activity, negative = inhibition was 6.28% [at 11.4 µM]. In general, AC50 refers to the midpoint of the concentration-response curve, whichever way the signal moves. For `COc1ccc(C(=O)N2CCC[C@@]3(CCN(c4cccc(-c5ccccc5)c4)C3)C2)cc1`, the AC50 result was “inactive”.

In the case of `CCCNS(=O)(=O)c1ccc(OCC(=O)OC)cc1`, the AC50 was 7.08 µM (active).

Turning to `Cc1cc2nc([C@H](C)C(=O)c3ccc(Cl)cc3)c(=O)[nH]c2cc1C`, the activity, negative = inhibition is -26.4% [at 11.4 µM]. Same read-out and setting: under `CCN1C(=O)[C@H]2[C@H]3[C@H](O)[C@H](O)C/C(=N/OCC(C)C)[C@H]3CC[C@@H]2C1=O` stands -3.02% [at 11.4 µM]. `CC(C)c1nnc(NC(=O)c2sc3ccccc3c2Cl)s1`: the AC50 was 12.6 µM (active). Still for that read-out and setting: under `COc1ccc(C(C)=O)c(OC(=O)c2ccco2)c1` stands “inactive”; under `COc1ccc(C2N(c3ccccn3)C(=O)C3CCCN32)c(OC)c1` (stereo not drawn), “inactive”. Turning to `CS(=O)(=O)Nc1ccc([N+](=O)[O-])cc1Oc1ccccc1`, the AC50 was 3.16 µM (active).

Consider `CC(C)CC1NC(=S)N(C2CCCCC2)C1=O` (stereo not drawn), for which the AC50 is 17.8 µM (active). Same read-out and setting: under `O=C(Nc1ncc(Cc2ccccc2)s1)C1COc2ccccc2O1` (stereo not drawn) stands 6.31 µM (active). On the same count and under the same terms, as for `CCCCNc1c(C(=O)OCC)c(C)nc2c1cnn2CC`, the entry is “inactive”. Take `CCS(=O)(=O)N(C)[C@@H]1c2cc(C#N)ccc2OC(C)(C)[C@H]1O`: the AC50 entry was “inactive”.

Turning to `O=C1[C@H]2[C@H]3[C@H](O)[C@H](O)C/C(=N/OCc4ccccc4)[C@H]3CC[C@@H]2C(=O)N1C[C@@H]1CCCO1`, the activity, negative = inhibition is -4.81% [at 11.4 µM]. Consider `CCc1cc2c(Sc3nc4ccccc4s3)ncnc2s1`, for which the AC50 is 11.2 µM (active). `CC(=O)N(CC(O)CN(C(C)=O)c1c(I)c(C(=O)NC[C@@H](O)CO)c(I)c(C(=O)NC[C@@H](O)CO)c1I)c1c(I)c(C(=O)NC[C@@H](O)CO)c(I)c(C(=O)NC[C@@H](O)CO)c1I`: the AC50 result was “inactive”. Take `CC(C)OC(=O)c1cc2c(OC[C@@H](O)CNC(C)(C)C)cccc2[nH]1`: the AC50 entry was “inactive”. Same read-out and setting: under `Cn1cnnc1SCC(=O)OCN1C(=O)c2ccccc2C1=O` stands “inactive”; under `CCCN1C(=O)C2(/C(=C(\O)c3ccc4c(c3)OCCO4)C(=O)C(=O)N2CCCOC)c2ccccc21` (stereo not drawn), “inactive”; under `Cn1ccc2cc3c(cc21)CCN3C(=O)Nc1cccnc1`, “inactive”. The same measure, in the same setting: as for `Cc1noc(C)c1C(=O)N1CCC[C@@]2(CCN(c3ncccn3)C2)C1`, the entry is “inactive”; as for `CC(=O)NCCC(=O)Nc1sc2c(c1-c1nc3ccccc3[nH]1)CCCC2`, 11.2 µM (active). In the case of `CC(C)=C[C@H]1[C@@H](COC(=O)c2ccccc2Cl)C1(C)C`, the activity, negative = inhibition was -5.63% [at 11.4 µM].

For the molecule `Cc1cnc2cc(Cl)ccc2c1SCC(=O)O`, the activity, negative = inhibition is 3.69% [at 11.4 µM]. The same measure, in the same setting: as for `O=C(O)/C=C\C(=O)N1Cc2cc3ccccc3nc2C1`, the figure is 10.3% [at 11.4 µM]; as for `C#CCOCCCC(=O)O`, 14.4% [at 11.4 µM].

In the case of `C=C1c2cccc(O)c2C(O)=C2C(=O)[C@@]3(O)C(O)=C(C(N)=O)C(=O)[C@@H](N(C)C)[C@@H]3[C@@H](O)[C@H]12`, the activity, negative = inhibition was -17.4% [at 25.6 µM]. In the case of `CSC1=C(C#N)C(c2ccccc2Cl)C2=C(N1)c1ccccc1C2=O` (stereo not drawn), the AC50 was 1 µM (active).

In the case of `O=C(C1=C(O)C(=O)N(Cc2ccco2)C1c1ccccc1)c1cccs1` (stereo not drawn), the AC50 was 8.91 µM (active).

With `O=Nc1c(O)n(Cc2cccc(Cl)c2)c2ccccc12`, the AC50 was 2.51 µM (active). Still for that read-out and setting: under `COCCn1nc2cc(C(=O)NCc3cc(C(F)(F)F)cc(C(F)(F)F)c3)ccc2c1OC` stands “inactive”. Consider `O=C(O)Cc1cc(Cl)ccc1O`, for which the activity, negative = inhibition is 12.8% [at 11.4 µM]. For `COc1ccc2[nH]cc(CCNc3ncncc3-c3cccc(NS(C)(=O)=O)c3)c2c1`, the AC50 is 0.398 µM (active).

As to `CS(=O)(=O)N1CCC[C@@]2(CCN(C(=O)Nc3cccc(F)c3)C2)C1`, the AC50 result is “inactive”. Consider `Cc1nccn1C[C@@H]1CCc2c(c3ccccc3n2C)C1=O`, for which the activity, negative = inhibition was 12.3% [at 25.6 µM].

On to `Cc1nc(SCC(=O)Nc2c(C)n(C)n(-c3ccccc3)c2=O)nc(C)c1C`, for which the AC50 entry is “inactive”.

With `O=C(O)/C=C\C(=O)NCc1ccccc1`, the AC50 entry is “inactive”. Still for that read-out and setting: under `Cc1ccc(Cc2cnc(NC(=O)c3cccs3)s2)cc1` stands 8.91 µM (active); under `COC(=O)CN(c1ccc(OC)cc1)S(=O)(=O)c1c(C)noc1C`, 11.2 µM (active). Still for that read-out and setting: as for `CN1CCN(c2ncc3nc(-c4cc(F)cc(F)c4)c(=O)n(C4CC4)c3n2)CC1`, the figure is 10 µM (active); as for `c1cc(CN2CCCCC2)cc(OCCCNc2nc3ccccc3s2)c1`, “inactive”. On the same count and under the same terms, as for `CCCn1nc(Oc2nc(NCC)nc(NCC)n2)ccc1=O`, the entry is “inactive”; as for `COc1ccc(/C(O)=C2\C(=O)C(=O)N(c3cc(C)on3)C2c2ccc(OC)c(OC)c2)cc1OC` (stereo not drawn), “inactive”; as for `CCNc1ncc2nc(-c3ccc(OC)cc3)c(=O)n(Cc3cccs3)c2n1`, “inactive”.

As to `COc1ncc2ncc(=O)n(CCC#N)c2n1`, the AC50 result was “inactive”. `C/C(=N\O)c1ccc2[nH]ccc2c1`: the AC50 result is “inactive”. Still for that read-out and setting: as for `CCC(C)(C(=O)NC1CCCC1)N(CC1CCCO1)C(=O)c1ccc2c(c1)OCO2` (stereo not drawn), the entry is “inactive”.
